Converted amounts (≈) assume the structure as drawn. The campaign covered roughly 1,100 compounds. About 170 (15%) were called active. No rule for the calls is given here. A selection follows.
assay: Mycobacterium tuberculosis H37Rv growth inhibition, confirmatory dose response, cytotoxicity (AID 1332);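 as to CC50: Vero cells exposed to compounds for 72 hours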;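 as to IC50: bacteria incubated 7 days before adding Alamar blue readout reagent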; details: M. tuberculosis H37Rv growth inhibition; CC50: measured here: Vero cell cytotoxicity; IC50: measured here: IC50 H37Rv replicates

SMILES | IC50 [µg/mL] | outcome | CC50 [µg/mL]
Cn1cc[nH]c1=S | > 20 | inactive | 
CN1CCC(=C2c3ccccc3CC(=O)c3sccc32)CC1 | > 20 | inactive | 
COc1ncnc(NS(=O)(=O)c2ccc(N)cc2)c1OC | > 20 | inactive | 
CCc1cccc(CC)c1NC(=O)CN(CC(=O)O)CC(=O)O | > 20 | inactive | 
C[C@H](CCC(=O)O)[C@H]1CC[C@H]2[C@@H]3[C@H](O)C[C@@H]4C[C@H](O)CC[C@]4(C)[C@H]3CC[C@]12C | > 20 | inactive | 
CN(C)[C@@H]1C(=O)C(C(N)=O)=C(O)[C@@]2(O)C(=O)C3=C(O)c4c(O)ccc(Cl)c4[C@@](C)(O)C3C[C@@H]12 (some centres not stated) | 13.2 (≈ 27.5 µM) | active | 
CCC1NC(=O)c2cc(S(N)(=O)=O)c(Cl)cc2N1 (configuration not stated) | > 20 | inactive | 
C=C(C)[C@@H]1CC[C@]2(CO)CC[C@]3(C)[C@H](CC[C@@H]4[C@@]5(C)CC[C@H](O)C(C)(C)[C@@H]5CC[C@]43C)[C@@H]12 | > 20 | inactive | > 6
CC(C)(C)NCC(O)COc1cccc2c1CC(O)C(O)C2 (configuration not stated) | > 20 | inactive | 
COc1cnc(NS(=O)(=O)c2ccc(N)cc2)nc1 | > 20 | inactive | 
COc1cc(N)c(Cl)cc1C(=O)N[C@H]1CCN(CCCOc2ccc(F)cc2)C[C@H]1OC | 9.3 (≈ 20 µM) | active | 
NC(N)=NCC1COC2(CCCCC2)O1 (configuration not stated) | > 20 | inactive | 
NC(N)=NC(N)=NCCc1ccccc1 | > 20 | inactive | 
C[C@@H]1CC[C@@]2(NC1)O[C@H]1C[C@H]3[C@@H]4CC=C5C[C@@H](O)CC[C@]5(C)[C@H]4CC[C@]3(C)[C@H]1[C@@H]2C | > 20 | inactive | 
C[C@H]1c2cccc(O)c2C(O)=C2C(=O)C3(O)C(O)=C(C(N)=O)C(=O)[C@@H](N(C)C)[C@@H]3[C@@H](O)[C@@H]21 (some centres not stated) | 2.44 (≈ 5.49 µM) | active | 
Cc1c(N)c(=O)n(-c2ccccc2)n1C | > 20 | inactive | 
COc1cc(/C=C/C(=O)N2CCC=CC2=O)cc(OC)c1OC | 11.4 (≈ 36.1 µM) | active | 1.53 (≈ 4.82 µM)
CCn1cc(C(=O)O)c(=O)c2cnc(N3CCCC3)nc21 | > 20 | inactive | 
CN1C[C@H](C(=O)N[C@]2(C)O[C@@]3(O)[C@@H]4CCCN4C(=O)[C@H](Cc4ccccc4)N3C2=O)CC2c3cccc4[nH]cc(c34)C[C@H]21 (some centres not stated) | > 20 | inactive | 
CCCCC1(COC(=O)CCC(=O)O)C(=O)N(c2ccccc2)N(c2ccccc2)C1=O | > 20 | inactive | 
CCC[C@@H]1C[C@@H](C(=O)N[C@@H]([C@H]2O[C@H](SC)[C@H](O)[C@@H](O)[C@@H]2O)[C@@H](C)O)N(C)C1 | 11.6 (≈ 28.5 µM) | active | 
COC(=O)[C@H]1[C@H]2C[C@H]3c4[nH]c5ccccc5c4CCN3C[C@@H]2CC[C@@H]1O | > 20 | inactive | 
CCCOc1cc(N)ccc1C(=O)OCCN(CC)CC | > 20 | inactive | 

SMILES | IC50 [µg/mL] | outcome | CC50 [µg/mL]
CNCCC(Oc1ccc(C(F)(F)F)cc1)c1ccccc1 (configuration not stated) | 9.88 (≈ 32 µM) | active | > 6
COc1cc(N)c(Cl)cc1C(=O)NC1CCN(Cc2ccccc2)CC1 | > 20 | inactive | 
CN1C2CCCC1CC(=O)C2 | > 20 | inactive | 
C=C1c2c(Cl)ccc(O)c2C(O)=C2C(=O)[C@]3(O)C(O)=C(C(N)=O)C(=O)[C@@H](N(C)C)[C@@H]3[C@@H](O)C12 (some centres not stated) | 3.86 (≈ 8.1 µM) | active | > 6
CCC(=O)OCC(=O)C1(OC(=O)CC)[C@H](C)C[C@H]2[C@H]3[C@H]([C@@H](O)C[C@@]21C)[C@@]1(C)C=CC(=O)C=C1C[C@H]3Cl (some centres not stated) | > 20 | inactive | 
CC(=O)Oc1ccc(C(c2ccc(OC(C)=O)cc2)c2ccccn2)cc1 | > 20 | inactive | 
Cc1n[nH]c(=O)[nH]c1=O | > 20 | inactive | 
NCc1ccccc1CC(=O)N[C@@H]1C(=O)N2C(C(=O)O)=C(CSc3nnnn3CC(=O)O)CS[C@H]12 | 13.8 (≈ 26.6 µM) | active | 
CC(C)(C)CC(C)(C)c1ccc(OCCOCC[N+](C)(C)Cc2ccccc2)cc1 | 8 | active | 
NC(=O)c1ccc[n+]([C@@H]2O[C@H](COP(=O)([O-])OP(=O)(O)OC[C@H]3O[C@@H](n4cnc5c(N)ncnc54)[C@H](O)[C@@H]3O)[C@@H](O)[C@H]2O)c1 | > 20 | inactive | 
CN(C)CCCOc1nn(Cc2ccccc2)c2ccccc12 | > 20 | inactive | 
COc1ccc2c3c([nH]c2c1)[C@H]1C[C@H]2[C@H](C[C@@H](O)[C@H](OC)[C@H]2C(=O)O)CN1CC3 | > 20 | inactive | 
C=C1c2cccc(O)c2C(O)=C2C(=O)[C@]3(O)C(O)=C(C(N)=O)C(=O)[C@@H](N(C)C)[C@@H]3[C@@H](O)[C@H]12 | > 17.9 | active | 
CCOC(=O)[C@H](CCc1ccccc1)N[C@@H](C)C(=O)N1CCC[C@H]1C(=O)O | > 20 | inactive | 
C[C@@H]1NC(=O)NC1=O | > 20 | inactive | 
COC(=O)[C@H]1[C@H]2C[C@H]3c4[nH]c5ccccc5c4CCN3C[C@H]2CC[C@@H]1O | > 20 | inactive | 
CC(C)(C)NCC(O)COc1ccccc1C1CCCC1 (configuration not stated) | > 20 | inactive | 
CCCCOc1ccc(OCCCN2CCOCC2)cc1 | > 20 | inactive | 
CN(Cc1cnc2nc(N)nc(N)c2n1)c1ccc(C(=O)NC(CCC(=O)O)C(=O)O)cc1 (configuration not stated) | > 20 | inactive | 0.048 (≈ 0.106 µM)
C[C@H]1[C@H]2CC[C@H]3[C@@H]4CC=C5C[C@@H](N(C)C)CC[C@]5(C)[C@H]4CC[C@]23CN1C | > 20 | inactive | 
C[C@H](NCCc1ccc(O)cc1)[C@H](O)c1ccc(O)cc1 | > 20 | inactive | 
CC(C(=O)O)c1ccc(N2Cc3ccccc3C2=O)cc1 (configuration not stated) | > 20 | inactive | 
CCC[C@@H]1C[C@@H](C(=O)N[C@@H](C2O[C@H](SC)[C@H](O)[C@@H](O)[C@H]2O)[C@H](C)Cl)N(C)C1 (some centres not stated) | 0.395 (≈ 0.929 µM) | active | 
